Reference: PubChem BioAssay (Tox21)
“And” between values parts separate entries of the source, which are not always exact repeats. Equal entries are not always repeated. Results filed as inconclusive are left out. Where a call stands in place of a potency, no number is given. The source made the active and inactive calls. Unless noted, calls come from the whole dose curve; as a rule, active = well fitted curve in the direction sought with a large enough effect in the repeat runs; inconclusive = weak or mixed curves; inactive = no such curve, though single readings can be large; an effect the other way counts as inactive or inconclusive.

What was measured:
[1] = qHTS assay for small molecule agonists of the p53 signaling pathway - cell viability (AID 651633; calls by dose curve; note: nearly all actives have a fitted effect of over 30% in size; note: potency is the fitted concentration of half-maximal effect)
In short: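 p53RE-bla cells, seeded at 4,000 per well and rested 5 h at 37 C/5% CO2, received compounds in DMSO for 16 h at 37 C. CellTiter-Glo was then added, and luminescence was read after 30 min at room temperature to gauge cytotoxicity.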

[2] = qHTS assay for small molecules that induce genotoxicity in human embryonic kidney cells expressing luciferase-tagged ATAD5 - cell viability (AID 651634; calls by dose curve; note: nearly all actives have a fitted effect of over 25% in size; note: potency is the fitted concentration of half-maximal effect)
In short: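 15.5 hr compound or vehicle exposure of HEK293T cells expressing luciferase-tagged ATAD5 at 37C; live-cell protease activity is read by fluorescence after 30 min of CellTiter-Fluor.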

[3] = qHTS assay for small molecule disruptors of the mitochondrial membrane potential - cell viability (AID 720634; calls by dose curve; note: nearly all actives have a fitted effect of over 20% in size; note: potency is the fitted concentration of half-maximal effect)
In short: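 In this qHTS format, HepG2 cells plated overnight were pinned with compound, incubated 1 hr, and assayed for ATP luminescence with CellTiter-Glo after m-MPI dye addition.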

[4] = qHTS assay to test for compound auto fluorescence at 590 nm (red) in HepG2 cells (AID 720674)
In short: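 Compound auto-fluorescence is scored relative to Rose Bengal sodium, measured at 540/590 nm in live HepG2 cultures after 1 hr compound contact (37 C, 5% CO2).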

[5] = qHTS assay to test for compound auto fluorescence at 535 nm (green) in HepG2 cells (AID 720675)
[6] = qHTS assay to test for compound auto fluorescence at 460 nm (blue) in HEK293 cells (AID 720678)
In short: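 HEK293, 2,000 cells/well, 10% dialyzed FBS; attach 4-5 hr 37C; pin compound or DMSO; o/n 37C/5% CO2; fluorescence 405/460 nm; triamterene-equivalent units.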

[7] = qHTS assay to test for compound auto fluorescence at 590 nm (red) in HEK293 cells (AID 720679)
In short: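 Intensity at 540nm excitation and 590nm emission is reported as Rose Bengal sodium-equivalent autofluorescence. Measurements followed overnight exposure (37C, 5% CO2) of HEK293 cells, 2,000 per well, to 23 nL compound.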

[8] = qHTS assay to test for compound auto fluorescence at 535 nm (green) in HEK293 cells (AID 720680)
[9] = qHTS assay to test for compound auto fluorescence at 460 nm (blue) in HEK293 cell free culture (AID 720681)
In short: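 Test compounds were pinned into cell-free culture medium (DMEM with 10% FBS) and fluorescence was read directly at Ex/Em 405/460 nm. Signals were expressed as fluorescence equivalents of triamterene, with DMSO vehicle as control.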

[10] = qHTS assay to test for compound auto fluorescence at 535 nm (green) in HEK293 cell free culture (AID 720682)
In short: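 Steps: dispense DMEM/10% FBS into empty wells; pin in compound or DMSO; measure fluorescence at 485/535 nm. Values are fluorescein equivalents.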

[11] = qHTS assay to test for compound auto fluorescence at 590 nm (red) in HEK293 cell free culture (AID 720683)
In short: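 Tox21 10K library compounds were pinned into cell-free DMEM with 10% FBS and fluorescence was read at excitation 540 nm. Activity is expressed as Rose Bengal sodium equivalency.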

[12] = qHTS assay to test for compound auto fluorescence at 590 nm (red) in HepG2 cell free culture (AID 720684)
In short: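 Ex 540 / Em 590 nm read of compound in cell-free MEM (10% FBS). Rose Bengal sodium reference.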

[13] = qHTS assay to test for compound auto fluorescence at 460 nm (blue) in HepG2 cell free culture (AID 720685)
In short: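 Cell-free plates of MEM plus 10% FBS received 23 nL compound or DMSO vehicle; blue-channel (405/460 nm) intensity scored against triamterene as reference fluorophore.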

[14] = qHTS assay to test for compound auto fluorescence at 535 nm (green) in HepG2 cell free culture (AID 720686)
[15] = qHTS assay to test for compound auto fluorescence at 460 nm (blue) in HepG2 cells (AID 720687)
In short: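 Cells (2,000/well in MEM with 10% FBS) attached overnight at 37 C, then were exposed to compound or DMSO for 1 hr at 37 C, 5% CO2. Fluorescence read at Ex/Em 405/460 nm, expressed as triamterene-equivalent signal.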

[16] = qHTS assay for small molecules that induce genotoxicity in human embryonic kidney cells expressing luciferase-tagged ATAD5 (AID 651632); note: nearly all actives have a fitted effect of over 15% in size
In short: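 Concentration-response screen for ATAD5 upregulation in HEK293T luciferase reporter cells; 16 hr treatment at 37C, then luminescence after 30 min with Amplite at room temperature.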

[17] = target: Glucocorticoid receptor (Homo sapiens) (UniProt P04150); assay: qHTS assay to identify small molecule agonists of the glucocorticoid receptor (GR) signaling pathway (AID 720691; active = well fitted activation curve with a large enough effect in the signal ratio in the repeat runs, not every such curve was filed as active; the % refers to the signal ratio)
Chain of Glucocorticoid receptor (Homo sapiens) (P04150 whole entry, looked up): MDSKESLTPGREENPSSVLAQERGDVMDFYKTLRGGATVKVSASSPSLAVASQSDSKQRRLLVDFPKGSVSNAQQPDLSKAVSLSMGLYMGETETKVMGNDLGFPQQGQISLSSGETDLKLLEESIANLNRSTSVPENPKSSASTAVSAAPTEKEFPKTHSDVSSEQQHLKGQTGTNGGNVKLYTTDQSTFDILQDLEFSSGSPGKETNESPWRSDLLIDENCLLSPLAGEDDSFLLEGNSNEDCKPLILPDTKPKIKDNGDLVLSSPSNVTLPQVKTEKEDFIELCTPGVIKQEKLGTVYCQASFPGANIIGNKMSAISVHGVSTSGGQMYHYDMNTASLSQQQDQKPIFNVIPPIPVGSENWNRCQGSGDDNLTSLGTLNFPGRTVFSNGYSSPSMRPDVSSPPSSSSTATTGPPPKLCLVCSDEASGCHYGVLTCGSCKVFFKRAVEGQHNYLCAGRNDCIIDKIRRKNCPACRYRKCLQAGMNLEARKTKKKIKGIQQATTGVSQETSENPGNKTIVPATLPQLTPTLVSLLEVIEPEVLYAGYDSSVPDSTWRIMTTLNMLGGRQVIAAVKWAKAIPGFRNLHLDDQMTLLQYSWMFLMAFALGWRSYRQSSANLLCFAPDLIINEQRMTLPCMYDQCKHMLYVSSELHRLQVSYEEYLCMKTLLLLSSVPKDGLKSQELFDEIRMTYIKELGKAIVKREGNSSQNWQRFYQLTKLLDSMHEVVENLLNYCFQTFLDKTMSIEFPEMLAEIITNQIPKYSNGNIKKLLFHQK
In short: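 Measures GR pathway activation through a GRE-beta-lactamase reporter stably integrated in HeLa cells, with 18 h compound treatment at 37 C and fluorescence detection using a FRET substrate.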

[18] = target: Glucocorticoid receptor (Homo sapiens) (UniProt P04150); assay: qHTS assay to identify small molecule antagonists of the glucocorticoid receptor (GR) signaling pathway (AID 720692; active = well fitted inhibition curve with a large enough effect in the signal ratio in the repeat runs, not every such curve was filed as active; the % refers to the signal ratio)
In short: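 Tox21 10K library screened in concentration-response for blockade of dexamethasone (5 nM final)-induced GRE-bla reporter activity in HeLa cells; 18 h treatment, fluorescence read.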

[19] = qHTS assay for small molecule disruptors of the mitochondrial membrane potential (AID 720635)
In short: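 HepG2 cells (2,000/well) attached overnight at 37C, then took compound for 1 hr at 37C, 5% CO2. Mito-MPS dye was added for 30 min; fluorescence was read at 490/535 nm (monomers) and 540/590 nm (aggregates).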

SMILES	Potency [1]	Potency [2]	Potency [3]	Potency [4]	Potency [5]	Potency [6]	Potency [7]	Potency [8]	Potency [9]	Potency [10]	Potency [11]	Potency [12]	Potency [13]	Potency [14]	Potency [15]	Potency [16]	Potency [17]	Potency [18]	Potency [19]
Cc1ccc(S(=O)(=O)O)cc1	inactive	inactive	inactive	inactive	inactive	inactive	inactive	inactive	inactive	inactive	inactive	inactive	inactive	inactive	inactive				
CN(C)CCOC(c1ccccc1)c1ccccc1	inactive	inactive	inactive	inactive	inactive	inactive	inactive	inactive	inactive		inactive	inactive	inactive	inactive	inactive	inactive	inactive	inactive	
C1=CC2C3C=CC(C3)C2C1 (centres undefined)	inactive	inactive	inactive	inactive	inactive	inactive	inactive	inactive	inactive		inactive	inactive	inactive	inactive	inactive	inactive	inactive		
O=S1(=O)OC(c2ccc(O)cc2)(c2ccc(O)cc2)c2ccccc21	inactive	48.6 µM (active) and 8.63 µM (active)		inactive	inactive	inactive	inactive	inactive	inactive	inactive	inactive	inactive	inactive	inactive	inactive	inactive			
O=c1[nH]cnc2c1ncn2[C@H]1CC[C@@H](CO)O1		inactive	inactive	inactive	inactive	inactive	inactive	inactive	inactive		inactive	inactive	inactive	inactive	inactive	inactive	inactive	inactive	inactive
F[B-](F)(F)F		inactive	inactive	inactive	inactive	inactive	inactive	inactive	inactive		inactive	inactive	inactive	inactive	inactive	inactive			
CC/C(=C(\c1ccccc1)c1ccc(OCCN(C)C)cc1)c1ccccc1	54.5 µM (active) [middle of 5 runs]	29.8 µM (active) and 61.5 µM (active)	54.8 µM (active) and 61.1 µM (active)	inactive	inactive	inactive	inactive	inactive	inactive	inactive	inactive	inactive	inactive	inactive	inactive				
COc1ccc2cc(S(=O)(=O)N[C@H](CC(=O)N[C@H](Cc3ccc(CN4[C@H](C)CCC[C@@H]4C)cc3)C(=O)N(C)C(C)C)c3ccc4c(c3)OCO4)ccc2c1		57.9 µM (active)	inactive	inactive	inactive	inactive	inactive	inactive	inactive	inactive	inactive	inactive	inactive	inactive	inactive	inactive			
